The entries come from a sample that favours hits as a whole.
TTR transcr act: TTR transcription activators in neuroblastoma reporter cells, primary screen, cell-based, luminescence, SH-SY5Y, TTR promoter Gaussia luciferase | 100% = recombinant luciferase protein wells | 1.3% of 92,000 active | activation, % at 16.7 µM | AID 1117267, 2014;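 active = activation above the mean of all tested compounds plus 3 SD, cut at about 9.5% in these data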;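 note: cells exposed to compounds for one day before reading; 0% = median of all test compound wells on the plate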
HuH7 TTR inh: TTR promoter reporter inhibitors in hepatoma cells, counter-screen for TTR transcription activator project, cell-based, luminescence, HuH7 hepatoma; shares compounds with TTR transcr act; HuH7 TTR promoter-Gaussia luciferase reporter; inhibition, % at 16.7 µM; 4% of 1,100 active;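 active = average inhibition above the solvent-only control wells' mean plus 3 SD, cut at about 15% in these data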;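 note: 0% = cells with DMSO only and 100% = cells with inhibitor control FD; inhibitors lower well luminescence so higher value means more inhibition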
TTR up confirm: TTR transcription activators, retest, confirmation, cell-based, luminescence, SH-SY5Y, triplicate; shares compounds with TTR transcr act; SHSY5Y TTR promoter Gaussia luciferase; 100% = purified Lucia enzyme wells, no cells; activation, % at 16.7 µM; 1,100 tested, under 10 active; AID 1117280, 2014;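 active = mean activation above a set limit taken from the earlier primary screen, cut at about 11% in these data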;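 note: 0% = DMSO-treated cells and 100% = recombinant Lucia luciferase without cells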
Numbers without * were called inactive.

SMILES	TTR transcr act	others
COc1ccc(N(C(C)C(=O)N/N=C/c2ccc(OC)c(OC)c2)S(C)(=O)=O)cc1 (configuration not stated)	-1
C[C@H](CO)N1C[C@H](C)[C@@H](CN(C)S(=O)(=O)c2cccs2)Oc2c(NS(=O)(=O)c3ccccc3)cccc2C1=O	7
O=C(O)CCc1ccccc1OC(=O)c1ccccc1	1
Cc1ccc(CC(=O)NCc2ccc(F)cc2)cc1	0
Cc1ccc2nc3sc(C(=O)N4CCN(C)CC4)cc3cc2c1	0
CC12CN(C(=O)c3ccc([N+](=O)[O-])cc3)CC(C)(CN(C(=O)c3ccc([N+](=O)[O-])cc3)C1)C2=O	-1
COc1cc(-c2ccc3oc(-c4ccsc4)cc3c2)cc(OC)c1OC	-2
CCCCCc1nnc(NC(=O)c2ccc3nc[nH]c3c2)s1	1
COCCCNC(=O)c1csc([C@H]2C[C@H](O)[C@@H](CO)O2)n1	1
COc1ccc(C(=O)c2[nH]c(N)c(C(=O)NCCc3c[nH]c4ccccc34)c2-c2ccc(C(F)(F)F)cc2)cc1	0
COc1ccc(-n2nnnc2SC(C)C(N)=O)cc1 (configuration not stated)	2
CCN1C(=O)[C@H]2[C@@H](c3ccc(SC4CCCCC4)cc3)N3CCCC[C@@]3(C(=O)OC)[C@H]2C1=O	3
O=C(NCc1ccccn1)[C@@H]1CCCN1C(=O)[C@@H]1CCCN1C(=O)c1cccc(Cl)c1	0
CCSCCOC(=O)C1=C(C)N(C)C(=O)NC1c1ccc2c(c1)OCO2 (configuration not stated)	1
COc1ccc(CNS(=O)(=O)CC2NCCc3ccccc32)cc1 (configuration not stated)	1
Cc1cc(OC(=O)c2cc(Br)ccc2Cl)c([N+](=O)[O-])c(=O)[nH]1	5
C=CCCC1CN(Cc2ccc(OC)cc2)S(=O)(=O)c2c(F)cccc2O1 (configuration not stated)	-1
COCCN1C(=O)CCC1(C)C(=O)NC(C)(C)C (configuration not stated)	0
CC1CCN(C(=S)c2cn(Cc3cccc(F)c3)c3ccccc23)CC1	10*	HuH7 TTR inh=-17;TTR up confirm=0
COC(=O)[C@H](C)NC(=O)[C@@H]1CCCN1C(=O)CNP(=O)(OCc1ccccc1)OCc1ccccc1	-1
O=C(CCN1C(=O)C2CC=CCC2C1=O)N1CCN(c2ccccn2)CC1 (configuration not stated)	9.7*	HuH7 TTR inh=-10;TTR up confirm=0
O=C1NC(=NCc2ccccc2)NC1(c1ccccc1)c1ccccc1	-2
N#CCCN(Cc1cccnc1)C(=S)NC1CC2C=CC1C2 (configuration not stated)	10*	HuH7 TTR inh=-9;TTR up confirm=1
O=C1NC[C@@H](CCCCN2CCN(CCc3ccccc3)C(=O)C2=O)N(CCc2ccc(O)cc2)C1=O	1
O=c1cc(O)c2sc(Nc3ccc(Cl)c(F)c3)nc2[nH]1	9.9*	HuH7 TTR inh=17*;TTR up confirm=-1
SMILES	TTR transcr act	others
COc1cccc(C(=O)NCCC2=CCCCC2)c1OC	1
Cc1ccc2cccc(OCC(=O)N(C)CC(=O)Nc3ccc(F)cc3)c2n1	4
C=CC[C@H](CC(=O)NCCO)C(=O)NCCOC(=O)[C@@H](CC=C)Cc1ccc(F)cc1	0
COc1ccc(/C=C/S(=O)(=O)NCC(C)C)c(CNC(=O)OC(C)(C)C)c1	-1
COc1ccc(Cc2c(-c3ccc(F)cc3)nc3ccc(Cl)cn23)c(C)c1	-1
O=C(NCCCN1CCOCC1)c1ccc(NS(=O)(=O)c2cccc([N+](=O)[O-])c2)cc1	0
c1ccc(-c2nc(N3CCOCC3)c3ccccc3n2)nc1	-2
COc1ccccc1CN(CC(=O)NCc1ccco1)C(=O)CNS(=O)(=O)c1ccc(C)cc1	12*	HuH7 TTR inh=-11;TTR up confirm=-1
CC(Cc1ccccc1)=NNS(=O)(=O)c1ccc([N+](=O)[O-])cc1	-1
O=C(Cc1ccc(-c2ccccc2)cc1)NCc1ccccc1	-2
Cc1cccc(C(=O)OCC(=O)c2cccc(Br)c2)c1O	-1
COc1ccc(N=C2SCC(=O)N2Cc2ccccc2)cc1	-1
CCCC1CCC2(CC1)CCC2OC(=O)Nc1cccc(C(F)(F)F)c1 (configuration not stated)	0
CCN1C(=O)[C@@H]2[C@@H](c3ccc(SC4CCCCC4)cc3)N3CCC[C@@]3(C(=O)OC)[C@@H]2C1=O	11*	HuH7 TTR inh=-4;TTR up confirm=0
CCCCNCc1cc(OCC)c(OCC(N)=O)cc1Br	18*	HuH7 TTR inh=-5;TTR up confirm=2
CN(CC(=O)Nc1ccc(F)cc1)C(=O)Cn1cnc2ccc(Cl)cc2c1=O	2
COc1ccccc1N(CC(=O)NCC1CCCO1)C(=O)CNS(=O)(=O)c1ccc(Cl)cc1 (configuration not stated)	2
O=C(CCCn1nnnc1CN1CCOCC1)N1CCC(c2ccccc2Cl)C1 (configuration not stated)	-1
Cn1c2c(c3cc([N+](=O)[O-])ccc31)CCCC2	4
O=C(Nc1nnc(C2CC2)s1)c1ccc(S(=O)(=O)c2ccccc2)cc1	16*	HuH7 TTR inh=7;TTR up confirm=-1
Cc1cc(NC(=O)c2cccc(F)c2)no1	8
N#Cc1ccc(C(=O)OCC(=O)Nc2cccnc2Cl)cc1	16*	HuH7 TTR inh=-10;TTR up confirm=-1
O=C(Cc1n[nH]c(=O)c2ccccc12)Nc1ccc(-c2nnc3n2CCCCC3)cc1	1
O=C(OCCCOC(=O)c1cc[n+]([O-])cc1)c1cc[n+]([O-])cc1	-1
Cc1ccnc2nc(C(=O)Nc3nc4ccccc4s3)nn12	5
SMILES	TTR transcr act	others
CC(C)(C)n1nc2c(c1NC(=O)c1cccc(Cl)c1)CS(=O)(=O)C2	0
Cc1ccc(-c2cn(CCN)c(-c3ccncc3)n2)cc1	2
O=C(Nc1ccccc1)c1cc(C2CCCN(C(=O)C3CC3)C2)on1 (configuration not stated)	10.0*	HuH7 TTR inh=-10;TTR up confirm=0
CCCCC1CCC(c2nc(-c3cccnc3)no2)CC1 (configuration not stated)	13*	HuH7 TTR inh=1;TTR up confirm=0
CCN(CC)S(=O)(=O)c1ccc2c(c1)nc(SC(C)C(N)=O)n2-c1ccc(OC)cc1 (configuration not stated)	26*	HuH7 TTR inh=6;TTR up confirm=-2
Nc1cccc2c(=O)c3ccccc3[nH]c12	-1
O=C(c1ccccc1)N1CCN(C(=S)NCCc2ccccc2)CC1	-1
COC(=O)CSc1nc2ccccc2n1CC(=O)N(C(C)C)C(C)C	13*	HuH7 TTR inh=-5;TTR up confirm=-1
Cc1cc(-c2cccc(Br)c2)c(C#N)c(N)n1	-2
CCC[C@H]1[C@@H](OC(=O)NCc2cccnc2)CC[C@@]23CCCN2C(=O)CCC[C@@H]13	2
CN1CCN(c2nc(-c3cccs3)nc3ccccc23)CC1	-1
CC/C(=N\NC(=O)Cc1ccc(Br)cc1)c1cccs1	42*	HuH7 TTR inh=-29;TTR up confirm=0
CCCCNC(=O)C1(C)CCC(=O)N1CC(F)(F)F (configuration not stated)	0
Cc1ccc(C2NC(=O)c3ccccc3N2)c(C)c1 (configuration not stated)	1
C[C@H]1[C@@H](OC(=O)NC2CCCCC2)CC[C@@]23CCCN2C(=O)CCC[C@@H]13	1
CN(CC(=O)Nc1cccc(F)c1)C(=O)c1ccc(OCC2CCCO2)cc1 (configuration not stated)	0
CCC1(c2ccccc2)NC(=O)N(CC(=O)N(c2ccccc2)C2CCS(=O)(=O)C2)C1=O (configuration not stated)	5
CCOC(=O)/C(=C\c1ccc(C)cc1)NC(=O)c1ccccc1	4
O=C(O)CCn1cc(-c2ccc(Cl)cc2)nc1-c1ccc(Cl)nc1	9.7*	HuH7 TTR inh=-8;TTR up confirm=1
